Measured values taken from PubChem BioAssay (NCI).
About 79,000 compounds went through this panel and 15% of them were active in at least one assay; those are over-represented in the sample as a whole. A number with no mark means an inactive call. Activity calls are given as the source filed them. Rule as the data show it: active = growth inhibition above about 70%; inactive = the rest.

Experiments:
[1] = NCI Yeast Anticancer Drug Screen. Data for the rad52 strain (AID 147);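 also: 0% = growth of vehicle-treated control cultures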; settings: S. cerevisiae rad52 mutant growth inhibition, hits give high values
In short: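 The repair-mutant yeast strain was incubated with compounds, then growth was read and inhibition derived relative to vehicle.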

[2] = NCI Yeast Anticancer Drug Screen. Data for the rad50EPP+ strain (AID 151);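 also: 0% = growth of vehicle-treated control cultures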; settings: S. cerevisiae rad50 mutant strain, hits give high values
In short: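 Vehicle-normalised growth inhibition; rad50EPP+ yeast strain, altered in DNA damage repair, compound-treated.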

[3] = NCI Yeast Anticancer Drug Screen. Data for the mgt1 strain (AID 153); settings: S. cerevisiae mgt1 mutant growth inhibition, hits give high values
In short: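 Vehicle-normalized growth inhibition is determined in mgt1 yeast, a strain selected for a defined alteration in DNA repair or cell cycle control.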

[4] = NCI Yeast Anticancer Drug Screen. Data for the rad50 strain (AID 155);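 also: 0% = growth of vehicle-only cultures of the same strain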; settings: S. cerevisiae rad50 strain growth inhibition, hits give high values
In short: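 Relative growth inhibition (compound vs vehicle) was measured in yeast with a defined repair-gene alteration.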

[5] = NCI Yeast Anticancer Drug Screen. Data for the mec2-1 strain (AID 157); settings: S. cerevisiae mec2-1 strain, hits give high values
In short: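 Mutant yeast (mec2-1) grown with compound; growth inhibition relative to vehicle control reported.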

[6] = NCI Yeast Anticancer Drug Screen. Data for the sgs1 mgt1 strain (AID 161);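 also: 0% = growth of cultures given vehicle only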; settings: S. cerevisiae sgs1 mgt1 strain, hits give high values
In short: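 Yeast cells carrying a defined DNA-repair defect were exposed to test compounds. Growth inhibition was measured relative to vehicle-treated controls.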

[7] = NCI Yeast Anticancer Drug Screen. Data for the CLN2oe strain (AID 163);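 also: 0% = growth of vehicle-only control cultures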; settings: S. cerevisiae CLN2oe strain, hits give high values
In short: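 Compounds are applied to yeast harbouring a defined cell-cycle control change; reduced growth compared with vehicle-treated controls gives the value.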

[8] = NCI Yeast Anticancer Drug Screen. Data for the cln2 rad14 strain (AID 165);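 also: 0% = growth equal to vehicle treated cultures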; settings: S. cerevisiae cln2 rad14 strain, hits give high values
In short: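 Readout is yeast growth inhibition versus vehicle-treated controls, using a strain with cln2 and rad14 alterations exposed to compound.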

[9] = NCI Yeast Anticancer Drug Screen. Data for the bub3 strain (AID 167); settings: S. cerevisiae bub3 mutant strain, hits give high values
In short: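 Screening used yeast with an engineered genetic alteration affecting cell cycle control. Compound-exposed cultures were compared with vehicle cultures, and reduced growth was taken as inhibition.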

[10] = NCI Yeast Anticancer Drug Screen. Data for the wt2 strain (AID 169);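 also: 0% = growth of vehicle-treated yeast cultures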; settings: S. cerevisiae wt2 strain growth inhibition, hits give high values
In short: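 Against vehicle-treated controls, the growth of yeast exposed to each compound was compared, and the inhibition was recorded.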

[11] = NCI Yeast Anticancer Drug Screen. Data for the mlh1 strain (AID 171);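 also: 0% = growth of vehicle-treated control cultures of the same strain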; settings: S. cerevisiae mlh1 strain growth inhibition, hits give high values
In short: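 Measured: yeast growth. Reference: vehicle-treated controls. Organism: strain with a defined alteration affecting DNA damage repair or cell cycle control, treated with compound.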

[12] = NCI Yeast Anticancer Drug Screen. Data for the sgs1 strain (AID 173);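 also: 0% = growth of vehicle-only control cultures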; settings: S. cerevisiae sgs1 mutant, hits give high values
In short: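 Each compound was added to cultures of the altered yeast strain. Growth was recorded, and inhibition was derived by comparison with vehicle controls.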

[13] = NCI Yeast Anticancer Drug Screen. Data for the mlh1 rad18 strain (AID 175); settings: S. cerevisiae mlh1 rad18 strain growth inhibition, hits give high values
In short: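 Genetically defined yeast (DNA repair-deficient) exposed to compounds; growth inhibition determined relative to vehicle.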

[14] = NCI Yeast Anticancer Drug Screen. Data for the rad18 strain (AID 177); settings: S. cerevisiae rad18 mutant growth inhibition, hits give high values
In short: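 Vehicle-treated cultures served as the baseline for scoring compound-induced growth inhibition in DNA-repair-mutant yeast.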

[15] = NCI Yeast Anticancer Drug Screen. Data for the wt1 strain (AID 149);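 also: 0% = growth of vehicle-treated wt1 cultures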; settings: S. cerevisiae wt1 strain (SPY 50644) growth inhibition, hits give high values
In short: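 Using yeast strain wt1, compound-induced growth inhibition was determined against vehicle-treated cultures.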

[16] = NCI Yeast Anticancer Drug Screen. Data for the rad14 strain (AID 159);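 also: 0% = growth of vehicle-treated control cultures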; settings: S. cerevisiae rad14 strain growth inhibition, hits give high values
In short: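 Screen for anticancer potential: a yeast strain altered in DNA damage repair is grown with compound, and reduced growth is quantified against vehicle controls.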

[17] = at 5.0 µM (retest, dose inferred, filed as 0.5)
[18] = at 50.0 µM (retest, dose inferred, filed as 5.0)

SMILES: Cc1ccc(S/N=C\c2ccccc2O)cc1
- growth inhibition ([1]; at 1.2 µM): 1%
- growth inhibition ([1]; at 3.7 µM): -6%
- growth inhibition ([1]; at 11.0 µM): -3%
- growth inhibition ([1]; at 33.0 µM): 0%
- growth inhibition ([1]; at 100.0 µM): 8%
- growth inhibition ([2]; at 1.2 µM): 4%
- growth inhibition ([2]; at 3.7 µM): 3%
- growth inhibition ([2]; at 11.0 µM): 6%
- growth inhibition ([2]; at 33.0 µM): 17%
- growth inhibition ([2]; at 100.0 µM): 35%
- growth inhibition ([3]; at 1.2 µM): 2%
- growth inhibition ([3]; at 3.7 µM): -1%
- growth inhibition ([3]; at 11.0 µM): 1%
- growth inhibition ([3]; at 33.0 µM): 7%
- growth inhibition ([3]; at 100.0 µM): -1%
- growth inhibition ([4]; at 1.2 µM): -2%
- growth inhibition ([4]; at 3.7 µM): -12%
- growth inhibition [4, 17]: -130%
- growth inhibition ([4]; at 11.0 µM): 2%
- growth inhibition ([4]; at 33.0 µM): 12%
- growth inhibition [4, 18]: 79% (active)
- growth inhibition ([4]; at 50.0 µM): 89.6% (active)
- growth inhibition ([4]; at 100.0 µM): 6%
- growth inhibition ([5]; at 1.2 µM): 0%
- growth inhibition ([5]; at 3.7 µM): 3%
- growth inhibition [5, 17]: -48%
- growth inhibition ([5]; at 11.0 µM): -11%
- growth inhibition ([5]; at 33.0 µM): -1%
- growth inhibition [5, 18]: -4%
- growth inhibition ([5]; at 50.0 µM): 73.6% (active)
- growth inhibition ([5]; at 100.0 µM): 7%
- growth inhibition [6, 17]: -59%
- growth inhibition [6, 18]: 53%
- growth inhibition ([6]; at 50.0 µM): 62%
- growth inhibition ([7]; at 1.2 µM): 2%
- growth inhibition ([7]; at 3.7 µM): 1%
- growth inhibition ([7]; at 11.0 µM): 2%
- growth inhibition ([7]; at 33.0 µM): 2%
- growth inhibition ([7]; at 100.0 µM): 4%
- growth inhibition [8, 17]: -58%
- growth inhibition [8, 18]: -23%
- growth inhibition ([8]; at 50.0 µM): 34.9%
- growth inhibition ([9]; at 1.2 µM): -4%
- growth inhibition ([9]; at 3.7 µM): -6%
- growth inhibition [9, 17]: -59%
- growth inhibition ([9]; at 11.0 µM): -2%
- growth inhibition ([9]; at 33.0 µM): -5%
- growth inhibition [9, 18]: 47%
- growth inhibition ([9]; at 50.0 µM): 76.5% (active)
- growth inhibition ([9]; at 100.0 µM): 4%
- growth inhibition ([10]; at 1.2 µM): 4%
- growth inhibition ([10]; at 3.7 µM): 4%
- growth inhibition ([10]; at 11.0 µM): 5%
- growth inhibition ([10]; at 33.0 µM): 0%
- growth inhibition ([10]; at 100.0 µM): -1%
- growth inhibition ([11]; at 1.2 µM): 9%
- growth inhibition ([11]; at 3.7 µM): 2%
- growth inhibition ([11]; at 11.0 µM): -2%
- growth inhibition ([11]; at 33.0 µM): 0%
- growth inhibition ([11]; at 100.0 µM): 1%
- growth inhibition ([12]; at 1.2 µM): 3%
- growth inhibition ([12]; at 3.7 µM): 7%
- growth inhibition ([12]; at 11.0 µM): 7%
- growth inhibition ([12]; at 33.0 µM): 9%
- growth inhibition ([12]; at 100.0 µM): 6%
- growth inhibition [13, 17]: -112%
- growth inhibition [13, 18]: 31%
- growth inhibition ([13]; at 50.0 µM): 94.3% (active)
- growth inhibition ([14]; at 1.2 µM): -1%
- growth inhibition ([14]; at 3.7 µM): 0%
- growth inhibition ([14]; at 11.0 µM): 0%
- growth inhibition ([14]; at 33.0 µM): 1%
- growth inhibition ([14]; at 100.0 µM): 9%

SMILES: CC(=O)Nc1ccc(/C=C(\C#N)c2ccc(C)cc2)cc1
- growth inhibition ([15]; at 1.2 µM): 0%
- growth inhibition ([15]; at 3.7 µM): -2%
- growth inhibition ([15]; at 11.0 µM): -6%
- growth inhibition ([15]; at 33.0 µM): -6%
- growth inhibition ([15]; at 100.0 µM): 1%
- growth inhibition ([2]; at 1.2 µM): -11%
- growth inhibition ([2]; at 3.7 µM): -20%
- growth inhibition ([2]; at 11.0 µM): -18%
- growth inhibition ([2]; at 33.0 µM): -8%
- growth inhibition ([2]; at 100.0 µM): -5%
- growth inhibition ([3]; at 1.2 µM): -6%
- growth inhibition ([3]; at 3.7 µM): -16%
- growth inhibition ([3]; at 11.0 µM): -17%
- growth inhibition ([3]; at 33.0 µM): -10%
- growth inhibition ([3]; at 100.0 µM): -13%
- growth inhibition ([4]; at 1.2 µM): -25%
- growth inhibition ([4]; at 3.7 µM): -23%
- growth inhibition [4, 17]: 30%
- growth inhibition ([4]; at 11.0 µM): -23%
- growth inhibition ([4]; at 33.0 µM): -13%
- growth inhibition [4, 18]: 93% (active)
- growth inhibition ([4]; at 50.0 µM): 28.4%
- growth inhibition ([4]; at 100.0 µM): -1%
- growth inhibition ([5]; at 1.2 µM): -16%
- growth inhibition ([5]; at 3.7 µM): -23%
- growth inhibition [5, 17]: 40%
- growth inhibition ([5]; at 11.0 µM): -22%
- growth inhibition ([5]; at 33.0 µM): -33%
- growth inhibition [5, 18]: 95% (active)
- growth inhibition ([5]; at 50.0 µM): 18.7%
- growth inhibition ([5]; at 100.0 µM): -30%
- growth inhibition ([16]; at 1.2 µM): 1%
- growth inhibition ([16]; at 3.7 µM): -9%
- growth inhibition ([16]; at 11.0 µM): -5%
- growth inhibition ([16]; at 33.0 µM): 4%
- growth inhibition ([16]; at 100.0 µM): 1%
- growth inhibition [6, 17]: -12%
- growth inhibition [6, 18]: 45%
- growth inhibition ([6]; at 50.0 µM): 24.6%
- growth inhibition ([7]; at 1.2 µM): -3%
- growth inhibition ([7]; at 3.7 µM): -1%
- growth inhibition ([7]; at 11.0 µM): -3%
- growth inhibition ([7]; at 33.0 µM): 8%
- growth inhibition ([7]; at 100.0 µM): 20%
- growth inhibition [8, 17]: 63%
- growth inhibition [8, 18]: 2%
- growth inhibition ([8]; at 50.0 µM): 19.2%
- growth inhibition ([9]; at 1.2 µM): -27%
- growth inhibition ([9]; at 3.7 µM): -21%
- growth inhibition [9, 17]: -11%
- growth inhibition ([9]; at 11.0 µM): -12%
- growth inhibition ([9]; at 33.0 µM): 7%
- growth inhibition [9, 18]: 39%
- growth inhibition ([9]; at 50.0 µM): 63.7%
- growth inhibition ([9]; at 100.0 µM): -16%
- growth inhibition ([12]; at 1.2 µM): -21%
- growth inhibition ([12]; at 3.7 µM): -19%
- growth inhibition ([12]; at 11.0 µM): -23%
- growth inhibition ([12]; at 33.0 µM): -13%
- growth inhibition ([12]; at 100.0 µM): -17%
- growth inhibition [13, 17]: 34%
- growth inhibition [13, 18]: 97% (active)
- growth inhibition ([13]; at 50.0 µM): 24.6%
- growth inhibition ([14]; at 1.2 µM): -18%
- growth inhibition ([14]; at 3.7 µM): -9%
- growth inhibition ([14]; at 11.0 µM): -17%
- growth inhibition ([14]; at 33.0 µM): -3%
- growth inhibition ([14]; at 100.0 µM): -16%
